# F508del corr – F508del CFTR correction, initial screen, CFBE line, single point | CFBE cells, YFP halide quenching; stimulated with forskolin plus potentiator P3; % fluorescence drop versus neutral controls | activity (quench increase), % at 7.58 µM | 350,000 tested, 0.36% active | AID 720511, 2013;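 active = mean added fluorescence quench of at least 8% versus neutral control, with both replicates also reaching 8%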;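 also: cells transiently co-express mutant CFTR-F508del with the halide-sensitive YFP; corrector assay measuring rescue of mutant channel to the surface after 24 h compound exposure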
# HIV Env fusion – inhibitors of HIV-1 Env-driven cell-cell fusion, primary screen, HeLa-JRFL effector, CEM21 target cells, luciferase. inhibition, % at 12.3 µM. 360,000 tested, 1.1% active. AID 651610, 2012;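 active = mean replicate inhibition score of at least 50 and every replicate individually at or above 50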;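 also: 0% = plate neutral controls and 100% = maraviroc near 300 nM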
# MITF act – activators of MITF-driven TRPM1 promoter reporter, primary screen, cell-based, SK-MEL-5, luciferase, single point. 300,000 tested, 0.75% active. SK-MEL-5 TRPM1-promoter luciferase, 24 h; % of positive control, neutral wells = 0. activation, % at 12.5 µM. AID 588334, 2011;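 active = mean activation of at least 80% with every replicate also reaching 80%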;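 also: 0% = neutral control wells and 100% = parthenolide positive control wells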
# INS-1E GSIS act – GLuc luminescence reporter in INS-1E cells, primary screen for activators of glucose-dependent secretion of insulin; INS-1E GLuc reporter insulin secretion, 2-3 h; activation, % at 16.6 µM; 370,000 tested, 0.61% active;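 active = lowest replicate activation of at least 40%, so every replicate reaches that level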;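 also: 0% = median of neutral control wells and 100% = median of IBMX positive control wells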
# Wnt bcat act – Wnt/beta-catenin pathway activators, primary screen, cell-based, plate reader, single point. 300,000 tested, 1.2% active. Wnt/beta-catenin reporter cell assay, activator. activation, % at 9.35 µM; in the data active = activation above about 30%, passing the limit was not always enough;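 also: 0% = neutral control wells and 100% = positive control wells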
# An asterisk follows results filed as active; i = inactive; u = inconclusive; x = no result shown; [ ] = dose if it differs, or a comment. This is a sample that favours compounds with a hit; in the whole collection about 2.7% have one here.
SMILES,F508del corr,HIV Env fusion,MITF act,INS-1E GSIS act,Wnt bcat act
O=C(COC(=O)C1CCC1)NC(=O)c1ccccc1,-3,26,-7,42*,4
Cc1ccc(S(=O)(=O)N2C[C@H]3O[C@H](CNS(=O)(=O)c4ccccc4C)CC[C@H]32)cc1,-1,x,x,x,x
COC(=O)c1ccc2c(=O)[nH]c(CSc3nc(-c4ccc(F)cc4)cs3)nc2c1,x,1,-7,58*,0
C=C1c2cccc(O)c2C(=O)C2C(=O)[C@]3(O)C(=O)C(C(N)=O)C(=O)[C@@H](N(C)C)[C@@H]3[C@@H](O)[C@H]12 (stereo partly specified),-2,60*,-10,x,-3
CC(C)COC(=O)N1C[C@H](O)C[C@H]1C(=O)Nc1ccc(Cl)cc1,-3,-15,x,120*,0
Cc1cccc(NC(=S)NNC(=O)c2sccc2C)c1,x,x,21,-18,x
Cc1noc(C)c1NC(=O)Nc1ccc2c(c1)C(=O)N([C@H](C)CO)C[C@H](C)[C@@H](CN(C)C(=O)NC(C)C)OCCCC[C@H](C)O2,1,-3[16.7 µM],x,12,x
CCN(CC)C(=O)c1ncn2c1C(=O)NC[C@@H]2C,-1,117*,x,-10,-2
COc1ccc2ccc(=O)oc2c1CC=C(C)C,0,x,-1,62*,1
O=C(CCCSc1nnc(SCCCC(=O)c2ccc(F)cc2)s1)c1ccc(F)cc1,x,60*,-11,x,-1
CN(C)c1ccc(C=c2c3ccccc3n3c2c2ccccc2[n+]3C)cc1,-10,58*,9,x,-19
C[C@H](CO)N1C[C@H](C)[C@@H](CN(C)C(=O)Nc2ccc(F)cc2)OCCCC[C@H](C)Oc2ccc(NC(=O)CCCN(C)C)cc2C1=O,0,6[16.7 µM],x,8,x
O=C(Nc1ccccn1)C(=O)Nc1ccccn1,0,0,70,0,39*
CCC(=O)N[C@@H]1C=C[C@H](CC(=O)NCc2cc(F)cc(F)c2)O[C@@H]1CO,1,8[16.7 µM],x,-4,x
O=C(c1ccc(C(F)(F)F)cc1)N1CCC(=O)N(C(COCc2ccccc2)Cc2ccccc2)CC1 (stereo unspecified),0,63*,5,x,2
CCN(CC)S(=O)(=O)c1cccc(S(=O)(=O)c2cccc(S(=O)(=O)N(CC)CC)c2)c1,x,79*,4,-16,-5
CCCn1c(C)cc(C(=O)Cn2nnc3ccccc3c2=O)c1C,-2,-16,67,-13,46*
Cc1cccc(S(=O)(=O)N2CC[C@@H]3[C@H](CO)Nc4ccc(C#Cc5cccc(F)c5)cc4[C@@H]32)c1,-1,x,x,-16,x
C[C@@H](NC(=O)C[C@@H]1C=C[C@H](NC(=O)C2CC2)[C@@H](CO)O1)c1ccccc1,-3,9[16.7 µM],x,12,x
CCCC(=O)N1CC2(C1)CN(C(=O)C1CC1)[C@H](CO)c1[nH]c3cc(OC)ccc3c12,1,x,x,7,x
COc1ccc(C(=O)NCC(=O)OCC(=O)NC(=O)c2ccc(C(C)(C)C)cc2)cc1OC,0,-8,18,24,7
COC(=O)Cn1c(=NC(=O)c2ccc(Cl)s2)sc2cc(C)ccc21,x,-8,85*,27,x
O=C1CN(S(=O)(=O)Cc2ccccc2)C[C@H]2[C@H](c3ccc(C#Cc4cccc(F)c4)cc3)[C@@H](CO)N12,5,x,x,-25,x
Cn1cc(CNCc2cn[nH]c2-c2ccc(F)cc2)c(-c2ccc3c(c2)OCCO3)n1,1,13,-1,-4,37*
Clc1cccc2sc(N3CCCC3)nc12,x,-54,21,x,11
SMILES,F508del corr,HIV Env fusion,MITF act,INS-1E GSIS act,Wnt bcat act
CCOC(=O)CSc1nnc(-c2ccccc2)c(-c2ccccc2)n1,0,11,4,5,-3
COc1cc(CNCCc2ccccc2)cc(Cl)c1OCc1ccccc1,-13,24,-2,122*,-22
CCOC(=O)c1sc(=NC(=O)c2ccccc2)n(C)c1C,0,-33,68,1,44*
O=[N+]([O-])c1ccc(S(=O)(=O)c2ccccc2)nc1,-2,-198,-93,77*,-11
O=C(Cc1ccccc1)N[C@H]1CC[C@@H](CC(=O)N2CCOCC2)O[C@H]1CO,0,16[16.7 µM],x,16,x
Cc1nc(C(Cl)(Cl)Cl)nc2[nH]ccc(=O)c12,-3,u,-6,130*,-1
CC(O)(CS(=O)(=O)Cc1cccc(C(F)(F)F)c1)C(=O)Nc1cccc(C(F)(F)F)c1 (stereo unspecified),x,59*,10,x,x
COc1cc(CO)ccc1OCc1ccc(Cl)nc1,1,-33,x,-2,36*
N#Cc1ccc(-c2ccc3c(c2)[C@@H]2[C@@H](CCN2S(=O)(=O)c2ccccc2F)[C@H](CO)N3)cc1,2,x,x,22,x
Cc1ccc(Nc2ncnc(-n3cccc3)n2)cc1Cl,1,-124,41,x,53*
CC(=O)Oc1oc(-c2ccccc2)nc1C=Nc1ccc(N(C)C)cc1,-1,0,x,x,6
COCCNC(=O)C[C@@H]1CC[C@H]2[C@@H](COc3ccc(NC(=O)C4CCCC4)cc3C(=O)N2C)O1,0,-5[16.7 µM],x,-3,x
CNC(=O)CC1C(=O)N(c2ccc(F)cc2)C(=S)N1NC(=O)c1ccc(Cl)cc1 (stereo unspecified),8.0*,-32,0,-2,-2
CCC(=O)Nc1ccc2c(c1)C(=O)N(C)[C@@H]1CC[C@@H](CC(=O)N3CCCCC3)O[C@@H]1CO2,1,-9[16.7 µM],x,3,x
CC(C)NC(=O)Nc1ccc2c(c1)C(=O)N([C@@H](C)CO)C[C@@H](C)[C@@H](CN(C)C(=O)CCC(F)(F)F)OCCCC[C@H](C)O2,1,-17[16.7 µM],x,28,x
CCC(=O)N1[C@H](CN(C)C(C)=O)[C@H](c2ccc(-c3cccc(F)c3)cc2)[C@@H]1CO,2,x,x,-3,x
CC(C)C[C@@H](COCc1cccc(Cl)c1)N1CCN(C(=O)c2ccc(C(F)(F)F)cc2)CCC1=O,2,57*,x,-10,-3
COc1ccccc1NC(=O)N[C@@H]1C=C[C@H](CC(=O)N[C@H](C)c2ccccc2)O[C@H]1CO,1,95*[16.7 µM],x,8,x
CCCc1cc(-c2ccc3c(c2)COc2c4ccccc4nn2-3)on1,2,-314,u,x,36*
O=C1C=CC(=O)c2c(O)c(N3CCN(CCO)CC3)c(Cl)c(O)c21,-8,-158,-99,-35,-6
CCN(C[C@H]1N[C@@](CC)(C(=O)OC)[C@H]2C(=O)N(Cc3ccccc3)C(=O)[C@@H]12)S(=O)(=O)c1ccc(OC(F)(F)F)cc1,0,87*,2,-50,-4
CC1CC(C)(C)N2C(=O)C3(Nc4ccccc4S3)c3cccc1c32 (stereo unspecified),x,x,-15,x,x
COC(=O)[C@]1(Cc2ccccc2)N[C@H](CN(C)S(=O)(=O)c2ccc(C(C)(C)C)cc2)[C@@H]2C(=O)N(Cc3ccccc3)C(=O)[C@@H]21,2,20,0,6,-3
COCC#Cc1cnc2c(c1)C(=O)N([C@@H](C)CO)C[C@H](C)[C@@H](CN(C)C(=O)c1cccc(F)c1)O2,2,14[16.7 µM],x,0,x
COc1ccc2c(c1OC)C(=O)N1c3ccccc3C(=O)N(c3ccccc3F)C21 (stereo unspecified),x,x,-10,x,x
O=C(C[C@H]1CC[C@@H]2[C@H](COC[C@H](O)CN2C(=O)c2ccncc2)O1)NC1Cc2ccccc2C1,5,x,x,3,x
CCCN1C(=O)/C(=C/C=C2\N(CC)c3ccccc3C2(C)C)SC1=S,x,5,-13,x,x
CCc1ccc(CNC(=O)CC2C(=O)NCCN2Cc2ccccc2F)nc1 (stereo unspecified),-2,56*,-7,14,-3
Cc1ccccc1-c1n[nH]c(=S)n1/N=C/c1c(C)nn(-c2ccccc2)c1C,x,3,21,91*,x
